Results: article PMC4336329 (PLoS ONE, 2015)
Hit rate of the full screen: of about 310,000 compounds, about 14,000 (4.5%) showed an effect of 50% or more. Effects have a minus sign here. Shown is part of a subset that was picked to be rich in strong results.

Each compound was assayed against human ether-à-go-go-related gene (hERG) potassium channel (human, UniProt Q12809) (assay: primary screen, population patch clamp on CHO cells stably expressing hERG; higher = less effect of the substance).
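Further: peak tail current of the secondary pulse compared with the same well before compound.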

human ether-à-go-go-related gene (hERG) potassium channel, sequence (Q12809 whole entry, looked up): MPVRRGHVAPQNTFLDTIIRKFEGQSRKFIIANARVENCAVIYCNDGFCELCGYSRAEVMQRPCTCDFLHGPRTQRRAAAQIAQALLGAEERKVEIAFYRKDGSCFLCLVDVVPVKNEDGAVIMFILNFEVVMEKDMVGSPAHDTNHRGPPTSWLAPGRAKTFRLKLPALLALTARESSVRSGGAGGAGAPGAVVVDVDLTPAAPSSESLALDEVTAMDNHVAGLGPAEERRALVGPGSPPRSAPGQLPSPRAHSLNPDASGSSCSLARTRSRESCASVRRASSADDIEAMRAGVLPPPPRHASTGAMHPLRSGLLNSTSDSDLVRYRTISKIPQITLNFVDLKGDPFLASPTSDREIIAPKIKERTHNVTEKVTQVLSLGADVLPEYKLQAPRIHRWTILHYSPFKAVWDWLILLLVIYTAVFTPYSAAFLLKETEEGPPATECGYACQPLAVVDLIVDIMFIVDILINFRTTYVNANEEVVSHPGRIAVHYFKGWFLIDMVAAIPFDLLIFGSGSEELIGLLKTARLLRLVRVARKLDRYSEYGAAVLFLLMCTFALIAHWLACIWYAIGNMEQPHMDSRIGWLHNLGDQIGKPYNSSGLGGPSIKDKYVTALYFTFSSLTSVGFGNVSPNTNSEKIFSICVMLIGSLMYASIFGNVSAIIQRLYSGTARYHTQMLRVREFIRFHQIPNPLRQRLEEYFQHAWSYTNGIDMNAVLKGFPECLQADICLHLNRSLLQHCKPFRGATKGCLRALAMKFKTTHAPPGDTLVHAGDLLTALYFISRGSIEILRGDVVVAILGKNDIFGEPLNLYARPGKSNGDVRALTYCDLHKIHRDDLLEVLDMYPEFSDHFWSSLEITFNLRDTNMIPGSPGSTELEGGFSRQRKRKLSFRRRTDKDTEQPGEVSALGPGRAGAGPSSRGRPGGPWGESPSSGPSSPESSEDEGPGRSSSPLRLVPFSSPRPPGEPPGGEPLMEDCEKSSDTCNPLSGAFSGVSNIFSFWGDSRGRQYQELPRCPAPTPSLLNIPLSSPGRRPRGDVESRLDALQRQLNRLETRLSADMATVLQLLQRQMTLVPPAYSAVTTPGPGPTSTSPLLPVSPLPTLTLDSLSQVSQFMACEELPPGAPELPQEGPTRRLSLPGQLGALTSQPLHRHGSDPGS

SMILES | hERG current change (%, negative = inhibition) at 10uM [%]
CCC(NC(=O)CNC(=O)CNC(=O)c1ccc(Cl)cc1Cl)c1ccc(C)cc1 (stereo not shown) | 22.2
N=c1c(S(=O)(=O)c2ccc(Br)cc2)cc2c(=O)n3ccccc3nc2n1C1CCCC1 | 9.15
CSc1ccc(CN(C)C(=O)c2cc(=O)c3ccccc3o2)cc1 | -71.4
COCCNC(=O)/C(C#N)=C/c1ccc(N2CCOCC2)o1 | 9.87
COC(=O)c1c(C)nn(-c2ccc(F)c(Cl)c2)c1-c1cc(C)on1 | -4.39
CCn1c(SCc2ccc(C#N)cc2)nnc1-c1cccc(Cl)c1 | -73.6
O=C(CSc1nnc2c(Cl)cc(Cl)cn12)N1CCN(c2ccc(F)cc2)CC1 | -51.5
C=CCNC(=O)c1ccccc1NC(=O)C1COc2ccccc2O1 (stereo not shown) | 4.92
O=C(CNC(=O)c1ccc(OC(F)F)cc1)NCc1ccccn1 | -70.9
Oc1sc(C=Nc2ccccc2)c2ccccc12 | 7.99
Cc1ccc(NC(=O)/C(=C/c2cccc(Br)c2)NC(=O)c2ccco2)cc1 | -28.1
Cc1cc(Nc2nnnn2-c2ccccc2)n(-c2ccccc2)n1 | -21.8
Cc1cc(-c2cc(C(=O)NC3CCCC3)on2)nc(NC2CCCC2)n1 | 4.57
C=CCOC(=O)C1=C(C)NC(SCC(=O)Nc2ccccc2)=C(C#N)C1c1ccco1 (stereo not shown) | -15.1
Br.C=CCN1C(c2ccc(Br)cc2)=CS/C1=C(/C#N)c1nnc(N2CCOCC2)n1-c1ccccc1 | -13.4
COCCn1c(=N)c(C(=O)NCc2ccco2)cc2c(=O)n3ccccc3nc21 | -78.1
CC(NC(=O)CSc1nc2c(cc1C#N)CN(C)CC2)c1ccccc1 (stereo not shown) | -20.3
CCOC(=O)N1CCC(=NNC(=O)c2ccc(O)cc2)CC1 | 4.27
NNC(=O)CC12CC3CC(C1)CC(n1ncnn1)(C3)C2 | -15.1
COc1ccc(C2C3=C(CC(C)(C)CC3=O)Nc3c2c(=O)[nH]c(=O)n3Cc2ccccc2)cc1OC (stereo not shown) | -3.11
CC(C)(C)C(=O)Nc1sc2c(c1C#N)CCCCC2 | 2.28

SMILES | hERG current change (%, negative = inhibition) at 10uM [%]
COc1ccccc1/C=C1/C(=O)ON=C1C | 12.5
Cc1cc2c(c(=O)n1Cc1ccccn1)C(c1ccc3c(c1)OCO3)C(C#N)=C(N)O2 (stereo not shown) | -0.622
CCOc1ccc(S(=O)(=O)N2CCC(C(=O)NCc3ccco3)CC2)cc1 | -53
CC(C)(C)c1cc(C(=O)NNc2cccc(Cl)c2)n(Cc2ccccc2)n1 | -4.28
CCN(c1ccccc1)S(=O)(=O)c1cc2c(cc1C)n(C)c(=O)c(=O)n2C | -32
Clc1cccc(OCCN2CCOCC2)c1.O=C(O)C(=O)O | -2.27
O=C(Nc1ccc(C(=O)N2CCCC2)cc1)c1ccccc1F | -4.82
CC1CCN(CC(O)CN2c3ccccc3Sc3ccccc32)CC1 (stereo not shown) | -59.2
COc1ccc(NC(=O)CC(C)C)c([N+](=O)[O-])c1 | -0.754
Cc1ccc(OCCNC(=O)CNC(=O)c2ccc(C)cc2)cc1 | 9.37
O=C(Nc1ccccc1C(=O)NCc1cccnc1)c1cccc([N+](=O)[O-])c1 | -1.36
O=C1NC2(CCCCCC2)C(=O)N1Cc1ccc(Br)cc1 | 4.06
COc1ccc(-n2nnnc2/C=C\Nc2ccc(C)cc2)cc1 | 16
CC(C)(C)n1nnnc1C(c1cccnc1)N1CCN(c2ccccc2)CC1 (stereo not shown) | -8.19
N#Cc1ccccc1OCC(=O)NNC(=O)c1ccncc1 | 9.65
O=C(O)C1(NS(=O)(=O)c2ccc(F)c(Cl)c2)CCCCC1 | 7.65
COc1ccc(NS(=O)(=O)c2cccc(C(=O)NCc3ccccc3CN3CCCC3)c2)cc1 | -64.4
CN1CCN(C(CNS(=O)(=O)c2cccs2)c2cccnc2)CC1 (stereo not shown) | -21.4
CCCNC(=O)c1c(N)n(-c2cccc(OC)c2)c2nc3ccccc3nc12 | -5.21
CN(CC(=O)NC1CCN(Cc2ccccc2)CC1)S(=O)(=O)c1ccc(Cl)cc1 | -40.2
COc1ccc(NC(=O)CS(=O)CC(=O)Nc2ccc(OC)c(OC)c2)cc1 (stereo not shown) | 10.9

SMILES | hERG current change (%, negative = inhibition) at 10uM [%]
COc1ccc(OC)c(CNc2ccc([N+](=O)[O-])cc2C)c1 | 3.55
COc1ccc(Cl)cc1NC(=O)CSc1nnc(COc2ccccc2)n1C | -57.3
COc1cccc(OCCNC(=O)c2cccc(OC)c2)c1 | -1.4
CCCC(CCC(=O)Nc1ccn(-c2ccccc2)n1)C(=O)O (stereo not shown) | 4.5
Cc1ccc(-n2ncc(C(=O)Nc3cc(Cl)ccc3C)c2C2CCNCC2)cc1C.Cl | -35.1
O=C(c1cc(C2CC2)nc2ccccc12)N1N=C(C(F)F)CC1(O)C(F)F (stereo not shown) | -18.3
CC(=O)N1CCN(C(=O)c2ccc(-c3ccccc3Cl)o2)CC1 | -20
Cc1cc(C)cc(NC(=S)N(CCN(C)C)Cc2cccs2)c1 | -25.1
CC(OC(=O)C1CC(=O)N(Cc2ccco2)C1)C(=O)Nc1ccccc1[N+](=O)[O-] (stereo not shown) | -19.1
Cc1ccc(C)c(NC(=O)c2cc3c([nH]c4ccccc43)c(C)n2)c1 | 5.7
Cn1cc(-c2nnnn2-c2ccc(Cl)cc2)c(C(F)(F)F)n1 | -4.49
COc1cccc(-c2csc(N3CCN(Cc4ccccc4)CC3)n2)c1 | 0.166
CC(C)C(NC(=O)CSCc1ccc([N+](=O)[O-])cc1)C(C)C | -40.2
O=S(=O)(NCC(c1ccco1)N1CCN(c2ccccc2)CC1)c1ccc(F)cc1 (stereo not shown) | 0.0547
COc1ccc(NS(=O)(=O)c2cccc(C(=O)NC3CCN(Cc4ccccc4)CC3)c2)cc1 | -46.7
COc1ccccc1C(CNC(=O)c1cccc(NS(=O)(=O)c2ccc(Br)cc2)c1)N(C)C (stereo not shown) | -51.7
CCc1nc2cc(Cl)c(Cl)cc2[nH]1 | 2.59
Brc1csc(C=Nc2ccc3c(c2)OCCOCCOCCOCCO3)c1 | -73.5
COC(=O)c1ccc(CN2C(=O)c3ccccc3C2=O)cc1 | 8.01
CCn1c(SCc2nc(-c3ccccc3)no2)nnc1-c1ccco1 | -36.3
Cc1ccc(-c2nc(CS(=O)CC(=O)NCCCN3CCN(Cc4ccccc4)CC3)c(C)o2)cc1 (stereo not shown) | -38.2

SMILES | hERG current change (%, negative = inhibition) at 10uM [%]
C=CCC(O)(CCN1CCCCC1)c1ccccc1.Cl (stereo not shown) | -10.8
Cc1ccc(-c2nc(CSCC(=O)N3CCN(c4ccccn4)CC3)c(C)o2)cc1 | -25
CCCn1c(=N)c(C(=O)NC2CCCC2)cc2c(=O)n3cccc(C)c3nc21 | -77.4
COC(=O)CSc1ncnc2c1sc1nc(-c3ccco3)c3c(c12)CC(C)(C)OC3 | 3.01
O=C(O)c1ccccc1C(=O)c1ccc(-c2ccccc2)cc1 | 17.2
COc1ccc(C2CC(c3cccs3)=NN2C(=O)CSc2nc(=O)n3cc(C)ccc3n2)cc1 (stereo not shown) | -64.8
CCOc1ccc(N(CC(=O)Nc2cccc(Br)c2)S(C)(=O)=O)cc1 | -1.12
O=C(Nc1ccc(Cl)c(S(=O)(=O)N2CCOCC2)c1)c1cn2ccccc2n1 | 11.9
CCn1c(SCC(=O)Nc2ccc(C(C)=O)cc2)nc2nc3c(cc2c1=O)CCCC3 | -20.5
O=C(N/N=C\c1ccc(Br)cc1)c1ccc(Cn2cccn2)o1 | -34.1
Cc1cc(C)cc(-n2cnc3cc(C(=O)O)ccc32)c1 | 2.82
CN(Cc1cccnc1)Cc1cn(Cc2ccccc2)nc1-c1ccc2c(c1)OCO2 | -11.7
OCC1(CCCc2ccccc2)CCN(Cc2cc(F)ccc2F)CC1 | -69.5
O=S(=O)(NCC(c1cccnc1)N1CCN(c2ccccc2F)CC1)c1cccs1 (stereo not shown) | -60.5
COC(=O)C[C@H]1c2cc(F)cc(F)c2S(=O)(=O)N1C1CCN(Cc2ccccc2)CC1 | -32
O=C(c1ccccc1)N1CCC(CC2CC(c3ccc(Cl)cc3)=NO2)(C(=O)NCC2CCCCC2)CC1 (stereo not shown) | -52
O=S(=O)(NNC(=S)NCC1CCCO1)c1cc(Cl)ccc1Cl (stereo not shown) | 9.42
CCc1cc2cc(C)ccc2nc1SCC(=O)N1CCN(C(=O)c2ccco2)CC1 | -53.4
COc1ccccc1N(CC(=O)N1CCCC1)S(=O)(=O)c1ccc(C)cc1 | 5.18
